# Measurements published in the supplement of paper PMC6555819.
# System: RARg homodimer (NR concentration 270 nM)
# Experiment: PBM binding z-score (relative to random genomic background probes); higher = stronger binding; sequences stand for … in GC…GCGATTGACAGCGTAGAATGAAGG
# Summary of the method: (§1)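 Probes were double-stranded and carried 34-nt variable regions with direct-repeat seeds, single-nucleotide variants, half-site ablations and random human genomic background sequences, printed on custom Agilent 4×180K protein-binding microarrays. Arrays were incubated 1 h with ligand-free nuclear receptor dimers in PBS pH 7.4, 2% milk, 0.02% Triton X-100, 1 mM DTT, 0.2 mg/mL BSA and 0.4 mg/ml salmon testes DNA. Antibodies against each partner (one per run) detected binding, and scanned fluorescence was regression-normalized. Binding z-scores use the random background probes as reference.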
row,Sequence,PBM binding z-score
1,TTACCAAGATGAGCTGAGGTCGTTGATCCAACTC,-0.226
2,CTCAAAAGGTCGTGCTCAGGTGAGTATACCAAAC,3.99
3,TCGAGTAGGTTATCAATGGGGCATTCAGCTTTCT,0.272
4,CGAACTAGGTGAGAACAGGACAGTGAAGGATGAT,0.579
5,GATAGAGGGTCAGCTAGAGGCCAGAGTATGGAAA,4.5
6,CGAACTAGGTCTGAACAGGACAGTGAAGGATGAT,0.136
7,TCTTGGAGATCAAGCAGGTTAAGAAAGCCTGAGT,-0.27
8,CTCGAAAAGTCGTGCTCAGGTGAGTATACCAAAC,-0.0265
9,GCTAGTTGGTCAGTAAAAGGTCAGACACCGGTCG,4.27
10,CCTATTAGTTGACCATAGGGGCAACCGAAGCTCG,0.729
11,TCATATAGCTAAACAGGTGAAAGTCCGTAAGTTA,-0.0908
12,ATTTACGGGTCAACGAGGTTATAGCACGCGTATA,5.62
13,ACTATTAGTTGAGACGAAGGCAACCGATAGGTTG,0.233
14,ATCGAAAGGTCGTGAGGTGAGTGTACAGAAAGGC,4.11
15,TCGAGTAGGTTAGGGGCCTTCAGAATGGCGTCGA,-0.763
16,CAAACTAGGTCACGAAAGATCAAAGTCGAATGAC,5.53
17,AGCACGAGGGCAATGAGTTGATAGCACGGGTGGC,1.72
18,TATACAGGGTCAAAGGCCAGCGTACGAATGTCGA,4.83

# System: RXRa DBDmut IVT, anti-RXR (DBD mutation: RXRa K156A/R161A, NR concentration 90 nM)
# Experiment: as above
# Summary of the method: as §1
row,Sequence,PBM binding z-score
1,CCGAGTAGATTATGGGGCATTCAGGCAACGGTGA,0.349
2,CGTCAAAGATCAACTAAGGTAACGTAAAGCACGC,0.338
3,ACTATTAGCTGAGACGAGGGCAACCGATAGGTTG,0.345
4,ATCTCTAGGTAAGAATCAGTTCAGTGAAGAACGC,0.634
5,CTAGAAAGGTCGTGCTCAGGTGAGTATACCAAAC,2.16
6,TATTGTAGATCAACAGGAGGTTAAGAAAGATCGA,-0.715
7,CCTGCTAGGTCAATGTTCAGCTAAAGCAGCTCGC,1.93
8,TCATATAGGTACATGCTAGGTGAAAGTCCGATCT,2.05
9,TTTCGGAGGACACGAAAGGTCAGAGCTCGACATC,0.16
10,CAGCCTAGGTCAGGGCCAGTCTAGGAGGAACGTT,-0.45
11,TTACCAAGATGAAGGTCGTTGATCCCTCTGTAGA,0.4
12,TTACCAAGGTGAGCAGAGGTCGTTGATCCAACTC,-0.0246
13,TCATATAGGTAAACAGGTTAAAGTCCGTAAGTTA,1.85
14,TCGAGTAGGTTAGTCTGGGCATTCAGCCAACATA,-0.133
15,GCTCGGAGGACAAGGTCAGAGCATTGTCCGTAGA,0.0327
16,GATACAGGGTCAGCTAGAGGACAGAGTATGGAAA,1.16
17,ACTAGCAGGCCAAGTTTCGGTCACTCAAACAAAG,0.194
18,AGTACAGGGTCATCGTAGGCCAGAGTACGCACAG,3.47
19,ATCTCTCGGTAACCAAGTTCAGTGAATGCCGAAC,0.703
20,GATACAGGGTCAGCTAGAGGCCAGAGTGTGGAAA,1.34

row,Sequence,PBM binding z-score
1,TAGCCTAGGTCAGATCGGGCCAGTAGACGCTATA,-0.78
2,CGTCCAAGGTTATAGGAGGTCAGTGAAGACAGAT,1.48
3,TTACCAAGATGAGCTGAGGTCGTTGATCCAACTC,0.162
4,CTCAAAAGGTCGTGCTCAGGTGAGTATACCAAAC,2.02
5,TCGAGTAGGTTATCAATGGGGCATTCAGCTTTCT,0.822
6,CGAACTAGGTGAGAACAGGACAGTGAAGGATGAT,0.0565
7,GATAGAGGGTCAGCTAGAGGCCAGAGTATGGAAA,0.579
8,CGAACTAGGTCTGAACAGGACAGTGAAGGATGAT,-0.233
9,TCTTGGAGATCAAGCAGGTTAAGAAAGCCTGAGT,0.163
10,CTCGAAAAGTCGTGCTCAGGTGAGTATACCAAAC,0.322
11,GCTAGTTGGTCAGTAAAAGGTCAGACACCGGTCG,0.252
12,CCTATTAGTTGACCATAGGGGCAACCGAAGCTCG,0.6
13,TCATATAGCTAAACAGGTGAAAGTCCGTAAGTTA,0.797
14,ATTTACGGGTCAACGAGGTTATAGCACGCGTATA,2.5
15,ACTATTAGTTGAGACGAAGGCAACCGATAGGTTG,0.0754
16,ATCGAAAGGTCGTGAGGTGAGTGTACAGAAAGGC,1.26
17,TCGAGTAGGTTAGGGGCCTTCAGAATGGCGTCGA,-0.0601
18,CAAACTAGGTCACGAAAGATCAAAGTCGAATGAC,1.99
19,AGCACGAGGGCAATGAGTTGATAGCACGGGTGGC,2.14
20,TATACAGGGTCAAAGGCCAGCGTACGAATGTCGA,2.96

# System: RXRa homodimer (NR concentration 180 nM)
# Experiment: as above
# Summary of the method: as §1
row,Sequence,PBM binding z-score
1,CCGAGTAGATTATGGGGCATTCAGGCAACGGTGA,-0.0432
2,CGTCAAAGATCAACTAAGGTAACGTAAAGCACGC,0.921
3,ACTATTAGCTGAGACGAGGGCAACCGATAGGTTG,0.587
4,ATCTCTAGGTAAGAATCAGTTCAGTGAAGAACGC,0.2
5,CTAGAAAGGTCGTGCTCAGGTGAGTATACCAAAC,4.44
6,TATTGTAGATCAACAGGAGGTTAAGAAAGATCGA,0.924
7,CCTGCTAGGTCAATGTTCAGCTAAAGCAGCTCGC,1.91
8,TCATATAGGTACATGCTAGGTGAAAGTCCGATCT,0.745
9,TTTCGGAGGACACGAAAGGTCAGAGCTCGACATC,4.66
10,CAGCCTAGGTCAGGGCCAGTCTAGGAGGAACGTT,1.5
11,TTACCAAGATGAAGGTCGTTGATCCCTCTGTAGA,0.993
12,TTACCAAGGTGAGCAGAGGTCGTTGATCCAACTC,2.03
13,TCATATAGGTAAACAGGTTAAAGTCCGTAAGTTA,1.62
14,TCGAGTAGGTTAGTCTGGGCATTCAGCCAACATA,-0.273
15,GCTCGGAGGACAAGGTCAGAGCATTGTCCGTAGA,2.61
16,GATACAGGGTCAGCTAGAGGACAGAGTATGGAAA,4.03
17,ACTAGCAGGCCAAGTTTCGGTCACTCAAACAAAG,-0.395
18,AGTACAGGGTCATCGTAGGCCAGAGTACGCACAG,6.42
19,ATCTCTCGGTAACCAAGTTCAGTGAATGCCGAAC,0.383
20,GATACAGGGTCAGCTAGAGGCCAGAGTGTGGAAA,4.41

row,Sequence,PBM binding z-score
1,TAGCCTAGGTCAGATCGGGCCAGTAGACGCTATA,1.2
2,CGTCCAAGGTTATAGGAGGTCAGTGAAGACAGAT,2.87
3,TTACCAAGATGAGCTGAGGTCGTTGATCCAACTC,0.858
4,CTCAAAAGGTCGTGCTCAGGTGAGTATACCAAAC,4.73
5,TCGAGTAGGTTATCAATGGGGCATTCAGCTTTCT,0.432
6,CGAACTAGGTGAGAACAGGACAGTGAAGGATGAT,0.458
7,GATAGAGGGTCAGCTAGAGGCCAGAGTATGGAAA,3.71
8,CGAACTAGGTCTGAACAGGACAGTGAAGGATGAT,0.134
9,TCTTGGAGATCAAGCAGGTTAAGAAAGCCTGAGT,0.643
10,CTCGAAAAGTCGTGCTCAGGTGAGTATACCAAAC,0.0508
11,GCTAGTTGGTCAGTAAAAGGTCAGACACCGGTCG,3.55
12,CCTATTAGTTGACCATAGGGGCAACCGAAGCTCG,0.362
13,TCATATAGCTAAACAGGTGAAAGTCCGTAAGTTA,0.266
14,ATTTACGGGTCAACGAGGTTATAGCACGCGTATA,6.99
15,ACTATTAGTTGAGACGAAGGCAACCGATAGGTTG,-0.207
16,ATCGAAAGGTCGTGAGGTGAGTGTACAGAAAGGC,5.06
17,TCGAGTAGGTTAGGGGCCTTCAGAATGGCGTCGA,-0.143
18,CAAACTAGGTCACGAAAGATCAAAGTCGAATGAC,4.09
19,AGCACGAGGGCAATGAGTTGATAGCACGGGTGGC,0.851
20,TATACAGGGTCAAAGGCCAGCGTACGAATGTCGA,7.31
